Test results reported in PubChem BioAssay (NCI).
About 79,000 compounds went through this panel and 15% of them were active in at least one assay; those are over-represented in the sample as a whole. A number with no mark means an inactive call. Calls of active or inactive are those of the source. No stated cut-off is given here; in the data, active means growth inhibition above about 70%; inactive means the rest.

What was measured:
[1] = NCI Yeast Anticancer Drug Screen. Data for the rad50 strain (AID 155);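 further: 0% = growth of vehicle-only cultures of the same strain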; conditions: S. cerevisiae rad50 strain growth inhibition; at 50.0 µM; stronger effect = higher value
Procedure, shortened: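 DNA repair mutant yeast, compound exposure, growth read-out; inhibition is taken relative to vehicle.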

[2] = NCI Yeast Anticancer Drug Screen. Data for the mec2-1 strain (AID 157); conditions: S. cerevisiae mec2-1 strain, at 50.0 µM, stronger effect = higher value
Procedure, shortened: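 Readout is yeast growth inhibition, normalised to vehicle-treated controls, in the mec2-1 strain exposed to compound.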

[3] = NCI Yeast Anticancer Drug Screen. Data for the sgs1 mgt1 strain (AID 161);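 further: 0% = growth of cultures given vehicle only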; conditions: S. cerevisiae sgs1 mgt1 strain, at 50.0 µM, stronger effect = higher value
Procedure, shortened: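 Yeast cells carrying a defined DNA-repair defect were exposed to test compounds. Growth inhibition was measured relative to vehicle-treated controls.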

[4] = NCI Yeast Anticancer Drug Screen. Data for the cln2 rad14 strain (AID 165);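 further: 0% = growth equal to vehicle treated cultures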; conditions: S. cerevisiae cln2 rad14 strain, at 50.0 µM, stronger effect = higher value
Procedure, shortened: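 Relative to vehicle controls, growth inhibition of compound-treated cln2 rad14 yeast was recorded.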

[5] = NCI Yeast Anticancer Drug Screen. Data for the bub3 strain (AID 167); conditions: S. cerevisiae bub3 mutant strain, at 50.0 µM, stronger effect = higher value
Procedure, shortened: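 In this screen, a yeast mutant lacking normal mitotic checkpoint function is challenged with compound. Relative growth versus vehicle gives the inhibition value.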

[6] = NCI Yeast Anticancer Drug Screen. Data for the mlh1 rad18 strain (AID 175); conditions: S. cerevisiae mlh1 rad18 strain growth inhibition; at 50.0 µM; stronger effect = higher value
Procedure, shortened: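 Test agents were incubated with a yeast strain of defined genotype (DNA damage repair defect). Inhibition of growth was derived by comparison with vehicle-exposed cultures.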

CCC(=O)C(c1ccccc1)(c1ccccc1)C(C)CN(C)C (stereo not given)
growth inhibition [1]: -8.7% | growth inhibition [2]: -9.2% | growth inhibition [3]: 9.35% | growth inhibition [4]: -5.55% | growth inhibition [5]: -4.9% | growth inhibition [6]: -6.35%

Cc1ccccc1.[C-]#[O+].[C-]#[O+].[C-]#[O+].[W]
growth inhibition [1]: -11.5% | growth inhibition [2]: -1.2% | growth inhibition [3]: 2% | growth inhibition [4]: 28.2% | growth inhibition [5]: 24.9% | growth inhibition [6]: -8.05%

Nc1nc(-c2ccccc2)c[se]1
growth inhibition [1]: 63.6% | growth inhibition [2]: 32.3% | growth inhibition [3]: 30.6% | growth inhibition [4]: 16.6% | growth inhibition [5]: -7.65% | growth inhibition [6]: 31.4%

COc1ccc(C(OCC2OC(n3ccc(Oc4c(F)c(F)c(F)c(F)c4F)nc3=O)CC2OP(OCCC#N)N(C(C)C)C(C)C)(c2ccccc2)c2ccc(OC)cc2)cc1 (stereo not given)
growth inhibition [1]: 18.1% | growth inhibition [2]: 4.8% | growth inhibition [3]: 6.65% | growth inhibition [4]: -9.2% | growth inhibition [5]: -7.2% | growth inhibition [6]: -2.65%

C[C@]12CC[C@H](OC(=O)Cc3ccc(N(CCCl)CCCl)cc3)CC1CC[C@@H]1C2CC[C@]2(C)NC(=O)CCC12 (stereo not given in full)
growth inhibition [1]: 0.1% | growth inhibition [2]: -5.65% | growth inhibition [3]: 15.9% | growth inhibition [4]: 15.2% | growth inhibition [5]: 3.65% | growth inhibition [6]: 18.1%

O=C(O)c1ccccc1Cl
growth inhibition [1]: -8% | growth inhibition [2]: -11.5% | growth inhibition [3]: 3.75% | growth inhibition [4]: 30.9% | growth inhibition [5]: 5.2% | growth inhibition [6]: 16.4%

O=C1CCCCC1CN1CCCCC1 (stereo not given)
growth inhibition [1]: 4.8% | growth inhibition [2]: -3.2% | growth inhibition [3]: -2.45% | growth inhibition [4]: -3.25% | growth inhibition [5]: 3.45% | growth inhibition [6]: 1.25%

CC1(C)N=C(N)N=C(N)N1c1ccc(CCC(=O)Nc2cccc(S(=O)(=O)F)c2)c(Cl)c1
growth inhibition [1]: 57.7% | growth inhibition [2]: 82.4% (active) | growth inhibition [3]: 68% | growth inhibition [4]: -3.05% | growth inhibition [5]: -31.9% | growth inhibition [6]: 8.05%

CCOC(C(=O)O)(c1ccccc1)c1ccccc1
growth inhibition [1]: -0.55% | growth inhibition [2]: 22.2% | growth inhibition [3]: 18.5% | growth inhibition [4]: -10.1% | growth inhibition [5]: 19.5% | growth inhibition [6]: 22.8%

O=C(OCC1CCCN2CCCCC12)c1ccncc1 (stereo not given)
growth inhibition [1]: 4.9% | growth inhibition [2]: 2.9% | growth inhibition [3]: 48.4% | growth inhibition [4]: 15.4% | growth inhibition [5]: 34.3% | growth inhibition [6]: 2.35%

CN1CCC(O)(c2ccccc2)C(C(O)c2ccccc2)C1 (stereo not given)
growth inhibition [1]: 5.2% | growth inhibition [2]: -21.7% | growth inhibition [3]: 17.9% | growth inhibition [4]: -8.55% | growth inhibition [5]: -23.9% | growth inhibition [6]: -20.6%

Nc1cccc2c1Cc1cc([N+](=O)[O-])ccc1-2
growth inhibition [1]: 8.1% | growth inhibition [2]: -37.2% | growth inhibition [3]: 17.6% | growth inhibition [4]: -14.4% | growth inhibition [5]: 3.6% | growth inhibition [6]: -1.4%

O=C1/C(=C\c2ccc([N+](=O)[O-])cc2)N2CCC1CC2
growth inhibition [1]: -8.3% | growth inhibition [2]: 5.3% | growth inhibition [3]: -3.65% | growth inhibition [4]: -0.45% | growth inhibition [5]: 1.75% | growth inhibition [6]: 7.05%

O=S(=O)(F)c1ccccc1S(=O)(=O)Cl
growth inhibition [1]: 11.7% | growth inhibition [2]: -2.55% | growth inhibition [3]: 15.6% | growth inhibition [4]: 16.4% | growth inhibition [5]: 12.4% | growth inhibition [6]: 21.6%

O=C1NC(=O)C(O)(C2=C(O)CCC2=O)C(=O)N1
growth inhibition [1]: 12.8% | growth inhibition [2]: -0.3% | growth inhibition [3]: 4.9% | growth inhibition [4]: -25.6% | growth inhibition [5]: 13.9% | growth inhibition [6]: 10.4%

C=C1C(=O)OC2CCN3CC=C(COC(=O)C(C)(O)C4(CO4)C1C)C23 (stereo not given)
growth inhibition [1]: 11.1% | growth inhibition [2]: 0.95% | growth inhibition [3]: -20.9% | growth inhibition [4]: -12.8% | growth inhibition [5]: -35.5% | growth inhibition [6]: -59.5%

C=C1C(=O)OC2CC3(C)OC3C3OC3C3=CC(OC3=O)C12 (stereo not given)
growth inhibition [1]: 18.9% | growth inhibition [2]: 34.7% | growth inhibition [3]: 57.1% | growth inhibition [4]: 29.6% | growth inhibition [5]: 41.4% | growth inhibition [6]: 38.1%

CC(O)C[As](=O)(O)c1cccc(Cl)c1 (stereo not given)
growth inhibition [1]: 2.05% | growth inhibition [2]: 33.9% | growth inhibition [3]: 10.3% | growth inhibition [4]: -0.7% | growth inhibition [5]: 37.5% | growth inhibition [6]: 39.5%

CC(C)N([PH2+]N(C(C)C)C(C)C)C(C)C.[C-]#[O+].[C-]#[O+].[C-]#[O+].[C-]#[O+].[C-]#[O+].[Mo]
growth inhibition [1]: 9.4% | growth inhibition [2]: 15.9% | growth inhibition [3]: -2.2% | growth inhibition [4]: 17.1% | growth inhibition [5]: 6.35% | growth inhibition [6]: -1.35%

CN(c1ccccc1)c1nc(=[N+]2CCCC2)ss1
growth inhibition [1]: 11.6% | growth inhibition [2]: -1.3% | growth inhibition [3]: -11.8% | growth inhibition [4]: 0.9% | growth inhibition [5]: 7.75% | growth inhibition [6]: 24.6%

Oc1ccc(C(c2cc3c(cc2O)OCO3)N2CCNCC2)cc1 (stereo not given)
growth inhibition [1]: 21.8% | growth inhibition [2]: 25.7% | growth inhibition [3]: 25.9% | growth inhibition [4]: -22.2% | growth inhibition [5]: 18.5% | growth inhibition [6]: 31.7%

C#CCOCC(O)C[As](=O)(O)c1cccc(Cl)c1 (stereo not given)
growth inhibition [1]: 5.85% | growth inhibition [2]: 16.5% | growth inhibition [3]: 7.9% | growth inhibition [4]: -5.3% | growth inhibition [5]: 10.7% | growth inhibition [6]: -8.75%

Oc1ccc(O)c(Br)c1
growth inhibition [1]: 18.8% | growth inhibition [2]: 5.9% | growth inhibition [3]: 28.1% | growth inhibition [4]: -21.3% | growth inhibition [5]: -4.85% | growth inhibition [6]: 29.4%

c1cc[c]([Pb]([S]c2ccccn2)([c]2ccccc2)[c]2ccccc2)cc1
growth inhibition [1]: 99.2% (active) | growth inhibition [2]: 99.1% (active) | growth inhibition [3]: 99.5% (active) | growth inhibition [4]: 99% (active) | growth inhibition [5]: 99% (active) | growth inhibition [6]: 99.2% (active)

O=S(=O)(O)C1CCC(O)C2[N-]CCCC21.O=S(=O)(O)C1CCC(O)C2[N-]CCCC21.[Zn+2] (stereo not given)
growth inhibition [1]: 1.75% | growth inhibition [2]: 0.9% | growth inhibition [3]: 6.2% | growth inhibition [4]: 25.8% | growth inhibition [5]: -10.7% | growth inhibition [6]: 5.05%

CC(=O)OC(C)(C)/C=C/C(=O)[C@](C)(O)[C@H]1[C@H](O)C[C@@]2(C)[C@@H]3CC=C4[C@@H](C[C@H](O)C(=O)C4(C)C)[C@]3(CO)C(=O)C[C@]12C
growth inhibition [1]: 21.1% | growth inhibition [2]: -12.9% | growth inhibition [3]: 15.3% | growth inhibition [4]: -7.8% | growth inhibition [5]: 18.6% | growth inhibition [6]: 18.9%

O=C(O)c1ccc(=O)[nH]c1
growth inhibition [1]: 25.6% | growth inhibition [2]: 7.85% | growth inhibition [3]: 10.2% | growth inhibition [4]: -22.1% | growth inhibition [5]: 13.9% | growth inhibition [6]: 19.6%

O=S(=O)(c1ccccc1)c1ccccc1
growth inhibition [1]: -2.9% | growth inhibition [2]: 1.55% | growth inhibition [3]: 1.6% | growth inhibition [4]: -8.05% | growth inhibition [5]: 0.1% | growth inhibition [6]: -37.9%

Nc1ccccc1Nc1ccccc1C(=O)[O-].Nc1ccccc1Nc1ccccc1C(=O)[O-].[Cu+2]
growth inhibition [1]: -3.5% | growth inhibition [2]: 7.8% | growth inhibition [3]: -19.5% | growth inhibition [4]: -3.3% | growth inhibition [5]: -11.8% | growth inhibition [6]: 7.75%

PCc1ccccc1.[Cl][Hg][Cl]
growth inhibition [1]: -34.7% | growth inhibition [2]: 12.7% | growth inhibition [3]: 14.2% | growth inhibition [4]: -59.4% | growth inhibition [5]: -6% | growth inhibition [6]: 12.6%

O=NNc1cncc(NN=O)n1
growth inhibition [1]: -37.9% | growth inhibition [2]: 1.1% | growth inhibition [3]: -2.8% | growth inhibition [4]: -14.9% | growth inhibition [5]: -4.95% | growth inhibition [6]: 3.75%

OC1NC2CC3NC(O)C(O)NC3CC2NC1O (stereo not given)
growth inhibition [1]: -16.6% | growth inhibition [2]: -4.25% | growth inhibition [3]: 12.7% | growth inhibition [4]: 22.9% | growth inhibition [5]: 16.1% | growth inhibition [6]: 11.4%

COc1cc(C=C2C(=O)NC(=O)NC2=O)ccc1O
growth inhibition [1]: 1.85% | growth inhibition [2]: -23.4% | growth inhibition [3]: 5.05% | growth inhibition [4]: 4.3% | growth inhibition [5]: -2% | growth inhibition [6]: 6.35%

CCCCC1(CCSC(=S)OCC)C(=O)NC(=O)NC1=O
growth inhibition [1]: 12.6% | growth inhibition [2]: -12.1% | growth inhibition [3]: 1.55% | growth inhibition [4]: -36.4% | growth inhibition [5]: -2.7% | growth inhibition [6]: -11.8%

[Cl][Co][Br].[NH-]CC[NH-].[NH-]CC[NH-]
growth inhibition [1]: -12.7% | growth inhibition [2]: 3.95% | growth inhibition [3]: 13.9% | growth inhibition [4]: -42.1% | growth inhibition [5]: 36.4% | growth inhibition [6]: 21.2%

CCCCCCCCCCCC(=O)[O][Pb]([CH2]CCC)([CH2]CCC)[O]C(=O)CCCCCCCCCCC
growth inhibition [1]: 23.5% | growth inhibition [2]: 4.05% | growth inhibition [3]: 13.2% | growth inhibition [4]: -3.15% | growth inhibition [5]: 6.45% | growth inhibition [6]: 23%

C=C1C(=O)OC2/C=C(\C)CC/C=C(/C)CC(OC(=O)/C(=C/CO)CO)C12 (stereo not given)
growth inhibition [1]: 6.3% | growth inhibition [2]: -11.6% | growth inhibition [3]: 14.7% | growth inhibition [4]: 13% | growth inhibition [5]: -6% | growth inhibition [6]: -54.7%

O=C([O-])C(=O)[O-].[Co+3].[NH2-].[NH2-].[NH2-].[NH2-].[O-][Cl+3]([O-])([O-])O
growth inhibition [1]: 18.5% | growth inhibition [2]: 21.9% | growth inhibition [3]: 13.2% | growth inhibition [4]: 15.7% | growth inhibition [5]: 18.1% | growth inhibition [6]: 36.8%

O=Cc1ccccc1O.[La]
growth inhibition [1]: -7.9% | growth inhibition [2]: -28.1% | growth inhibition [3]: 14.1% | growth inhibition [4]: -5.45% | growth inhibition [5]: -7.7% | growth inhibition [6]: 2.15%

CC(=N\O)/C(C)=N/O.CC(=N\O)/C(C)=N/O.CC(=N\O)/C(C)=N/O.CC(=N\O)/C(C)=N/O.[Cu].[Cu]
growth inhibition [1]: -7.15% | growth inhibition [2]: 12.9% | growth inhibition [3]: -22.1% | growth inhibition [4]: -8.2% | growth inhibition [5]: -13.9% | growth inhibition [6]: -4.2%
